What was measured:
Assay in all cases: log2 ratio of Biotin-Ahx-Ub-VS probe labelling (fragment/DMSO); higher = less target engagement (more negative = stronger competition), active = hit call of the paper (q ≤ 0.05, log2 ratio ≤ -1)
Settings in all cases: compound concentration: 200 uM; treatment time: 3 h
USP19 = target: T1, USP19 (UniProt O94966)
T1 sequence (whole entry): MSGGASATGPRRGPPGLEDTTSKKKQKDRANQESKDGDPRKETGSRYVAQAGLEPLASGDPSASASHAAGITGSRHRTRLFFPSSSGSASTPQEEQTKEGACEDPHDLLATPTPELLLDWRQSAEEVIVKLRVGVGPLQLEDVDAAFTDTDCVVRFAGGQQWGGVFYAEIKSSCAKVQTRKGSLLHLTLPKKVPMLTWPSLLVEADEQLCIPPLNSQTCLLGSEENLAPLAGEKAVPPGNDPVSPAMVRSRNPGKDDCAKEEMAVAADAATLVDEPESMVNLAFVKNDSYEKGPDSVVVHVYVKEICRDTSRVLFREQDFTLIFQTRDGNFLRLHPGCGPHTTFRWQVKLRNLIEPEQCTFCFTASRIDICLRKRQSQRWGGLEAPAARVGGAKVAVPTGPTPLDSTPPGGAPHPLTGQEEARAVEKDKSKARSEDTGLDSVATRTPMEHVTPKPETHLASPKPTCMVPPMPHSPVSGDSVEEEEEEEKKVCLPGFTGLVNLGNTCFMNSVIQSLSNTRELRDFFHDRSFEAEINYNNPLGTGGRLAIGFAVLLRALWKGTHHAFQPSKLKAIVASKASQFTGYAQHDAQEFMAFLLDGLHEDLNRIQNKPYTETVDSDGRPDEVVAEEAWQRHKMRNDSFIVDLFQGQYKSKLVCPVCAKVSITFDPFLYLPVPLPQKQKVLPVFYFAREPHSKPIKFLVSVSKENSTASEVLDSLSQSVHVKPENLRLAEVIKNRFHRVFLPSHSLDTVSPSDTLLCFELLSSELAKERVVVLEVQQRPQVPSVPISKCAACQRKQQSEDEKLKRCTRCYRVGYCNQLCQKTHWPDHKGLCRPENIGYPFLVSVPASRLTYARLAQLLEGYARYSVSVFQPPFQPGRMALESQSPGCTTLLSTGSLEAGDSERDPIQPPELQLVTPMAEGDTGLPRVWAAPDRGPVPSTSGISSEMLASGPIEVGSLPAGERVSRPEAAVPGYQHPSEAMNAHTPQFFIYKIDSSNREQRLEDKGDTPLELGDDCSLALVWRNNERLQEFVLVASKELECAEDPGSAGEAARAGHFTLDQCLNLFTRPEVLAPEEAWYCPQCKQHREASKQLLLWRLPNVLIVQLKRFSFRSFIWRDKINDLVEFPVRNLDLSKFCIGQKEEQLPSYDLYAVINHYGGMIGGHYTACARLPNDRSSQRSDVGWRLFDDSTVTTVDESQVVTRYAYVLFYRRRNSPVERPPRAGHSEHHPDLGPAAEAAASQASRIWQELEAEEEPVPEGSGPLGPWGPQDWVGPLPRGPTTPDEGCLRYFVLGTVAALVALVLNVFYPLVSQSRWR
How it was run: (§1)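 Each value is an average log2 ratio of fragment to vehicle, tested by unpaired t-test. The underlying Spectronaut label-free quantities were global-median-normalised, and only proteins with ≥2 unique peptides were included. Triplicate HEK293T lysate samples (495 µg) were exposed to fragment at 200 µM or vehicle for 3 h, then to Biotin-Ahx-Ub-VS at 0.5 µM final for 1 h, before NeutrAvidin enrichment of labelled DUBs, LysC and trypsin digestion, and diaPASEF LC-MS/MS.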

USP24 = USP24 (UniProt Q9UPU5)
Sequence of USP24 (Q9UPU5 whole entry): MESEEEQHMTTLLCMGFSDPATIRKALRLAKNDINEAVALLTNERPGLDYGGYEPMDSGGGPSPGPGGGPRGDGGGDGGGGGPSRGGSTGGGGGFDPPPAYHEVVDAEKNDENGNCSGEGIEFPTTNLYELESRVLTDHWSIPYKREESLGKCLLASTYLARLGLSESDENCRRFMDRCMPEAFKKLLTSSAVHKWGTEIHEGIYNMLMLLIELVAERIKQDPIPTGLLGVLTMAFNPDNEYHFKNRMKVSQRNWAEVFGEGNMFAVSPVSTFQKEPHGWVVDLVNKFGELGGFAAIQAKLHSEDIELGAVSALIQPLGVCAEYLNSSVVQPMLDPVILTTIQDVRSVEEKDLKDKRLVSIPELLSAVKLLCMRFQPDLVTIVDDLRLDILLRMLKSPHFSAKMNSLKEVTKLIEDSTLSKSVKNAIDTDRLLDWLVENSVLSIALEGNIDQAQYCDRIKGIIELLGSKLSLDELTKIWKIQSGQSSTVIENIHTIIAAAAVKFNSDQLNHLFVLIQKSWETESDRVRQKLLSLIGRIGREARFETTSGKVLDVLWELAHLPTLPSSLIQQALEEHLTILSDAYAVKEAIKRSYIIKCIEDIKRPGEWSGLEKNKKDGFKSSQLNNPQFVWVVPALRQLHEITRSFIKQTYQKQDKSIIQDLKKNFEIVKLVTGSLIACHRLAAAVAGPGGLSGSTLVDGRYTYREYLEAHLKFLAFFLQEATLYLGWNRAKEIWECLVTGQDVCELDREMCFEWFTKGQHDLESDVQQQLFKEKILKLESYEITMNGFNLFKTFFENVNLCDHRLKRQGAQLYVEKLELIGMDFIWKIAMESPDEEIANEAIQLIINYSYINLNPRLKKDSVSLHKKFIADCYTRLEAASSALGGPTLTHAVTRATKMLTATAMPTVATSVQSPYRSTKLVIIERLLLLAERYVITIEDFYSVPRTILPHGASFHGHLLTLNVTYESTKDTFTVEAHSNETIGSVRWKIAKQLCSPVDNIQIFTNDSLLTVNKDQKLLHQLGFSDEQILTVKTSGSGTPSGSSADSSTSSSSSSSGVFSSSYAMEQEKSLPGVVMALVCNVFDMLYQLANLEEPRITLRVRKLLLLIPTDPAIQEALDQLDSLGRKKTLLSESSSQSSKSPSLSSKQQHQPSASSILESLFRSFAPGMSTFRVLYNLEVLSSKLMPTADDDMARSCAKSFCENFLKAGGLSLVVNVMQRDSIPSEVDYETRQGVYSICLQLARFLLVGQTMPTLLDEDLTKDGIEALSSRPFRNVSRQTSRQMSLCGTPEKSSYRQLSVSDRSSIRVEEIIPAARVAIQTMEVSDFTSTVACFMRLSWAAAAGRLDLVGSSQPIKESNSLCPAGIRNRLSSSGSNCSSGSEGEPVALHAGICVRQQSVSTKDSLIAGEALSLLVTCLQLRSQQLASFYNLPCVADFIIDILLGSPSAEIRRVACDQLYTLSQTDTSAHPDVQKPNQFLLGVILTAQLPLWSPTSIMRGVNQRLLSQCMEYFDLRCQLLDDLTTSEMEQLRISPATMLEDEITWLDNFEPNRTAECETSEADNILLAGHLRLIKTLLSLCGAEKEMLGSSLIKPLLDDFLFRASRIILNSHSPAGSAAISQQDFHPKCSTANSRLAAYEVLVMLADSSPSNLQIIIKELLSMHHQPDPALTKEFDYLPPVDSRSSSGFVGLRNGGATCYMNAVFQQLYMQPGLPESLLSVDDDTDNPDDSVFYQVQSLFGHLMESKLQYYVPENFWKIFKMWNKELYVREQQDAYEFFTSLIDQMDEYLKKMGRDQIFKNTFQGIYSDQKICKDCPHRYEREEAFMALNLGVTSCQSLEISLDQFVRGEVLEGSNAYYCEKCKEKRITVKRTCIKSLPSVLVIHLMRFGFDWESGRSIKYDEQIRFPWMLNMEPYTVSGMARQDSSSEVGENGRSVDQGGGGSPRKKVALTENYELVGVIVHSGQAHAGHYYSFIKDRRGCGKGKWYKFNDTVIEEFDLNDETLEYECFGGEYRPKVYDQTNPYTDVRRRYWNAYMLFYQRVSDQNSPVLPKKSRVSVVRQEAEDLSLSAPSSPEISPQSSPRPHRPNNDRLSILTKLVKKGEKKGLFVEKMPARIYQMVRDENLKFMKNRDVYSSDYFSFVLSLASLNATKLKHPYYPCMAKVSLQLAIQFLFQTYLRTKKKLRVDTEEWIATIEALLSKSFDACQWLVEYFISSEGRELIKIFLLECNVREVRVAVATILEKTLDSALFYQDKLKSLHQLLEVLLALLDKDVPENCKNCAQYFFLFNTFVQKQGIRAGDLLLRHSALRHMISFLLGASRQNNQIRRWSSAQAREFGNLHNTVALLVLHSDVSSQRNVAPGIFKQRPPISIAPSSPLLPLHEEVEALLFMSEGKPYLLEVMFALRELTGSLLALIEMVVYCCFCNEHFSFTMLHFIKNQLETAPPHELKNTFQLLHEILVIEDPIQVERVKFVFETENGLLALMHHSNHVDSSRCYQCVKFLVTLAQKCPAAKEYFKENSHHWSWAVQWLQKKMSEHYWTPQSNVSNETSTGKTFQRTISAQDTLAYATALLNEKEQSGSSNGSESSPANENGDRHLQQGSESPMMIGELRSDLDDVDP
How it was run: as §1

USP25 = target: T2, USP25 (UniProt Q9UHP3)
T2 sequence (whole entry): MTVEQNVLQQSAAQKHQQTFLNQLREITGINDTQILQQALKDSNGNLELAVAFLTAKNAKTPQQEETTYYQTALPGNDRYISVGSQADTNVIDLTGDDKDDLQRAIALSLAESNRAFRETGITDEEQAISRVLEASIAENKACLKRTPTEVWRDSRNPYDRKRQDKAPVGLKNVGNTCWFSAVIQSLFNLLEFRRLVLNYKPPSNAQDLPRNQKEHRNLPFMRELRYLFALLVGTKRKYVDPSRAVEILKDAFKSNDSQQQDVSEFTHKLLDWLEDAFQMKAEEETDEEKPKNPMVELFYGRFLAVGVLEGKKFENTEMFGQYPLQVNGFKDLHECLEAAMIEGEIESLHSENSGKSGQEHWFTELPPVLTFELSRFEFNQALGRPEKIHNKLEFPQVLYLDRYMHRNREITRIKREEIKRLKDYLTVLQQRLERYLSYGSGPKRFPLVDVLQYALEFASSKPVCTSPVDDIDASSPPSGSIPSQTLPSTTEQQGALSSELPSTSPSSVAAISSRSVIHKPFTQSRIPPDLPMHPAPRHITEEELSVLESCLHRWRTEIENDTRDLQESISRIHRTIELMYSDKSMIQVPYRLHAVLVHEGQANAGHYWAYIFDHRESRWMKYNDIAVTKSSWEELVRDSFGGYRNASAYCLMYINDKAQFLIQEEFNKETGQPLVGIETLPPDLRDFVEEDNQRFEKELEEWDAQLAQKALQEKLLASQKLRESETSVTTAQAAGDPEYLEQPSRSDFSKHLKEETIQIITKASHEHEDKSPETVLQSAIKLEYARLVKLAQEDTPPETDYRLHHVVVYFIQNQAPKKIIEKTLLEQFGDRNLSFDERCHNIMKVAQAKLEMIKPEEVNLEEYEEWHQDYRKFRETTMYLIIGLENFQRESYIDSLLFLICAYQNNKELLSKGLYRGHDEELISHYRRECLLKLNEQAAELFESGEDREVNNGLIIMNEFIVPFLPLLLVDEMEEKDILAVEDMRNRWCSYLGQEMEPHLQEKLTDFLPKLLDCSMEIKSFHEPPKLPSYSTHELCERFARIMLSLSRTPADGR
How it was run: as §1

USP28 = target: T3, USP28 (UniProt Q96RU2)
T3 sequence (whole entry): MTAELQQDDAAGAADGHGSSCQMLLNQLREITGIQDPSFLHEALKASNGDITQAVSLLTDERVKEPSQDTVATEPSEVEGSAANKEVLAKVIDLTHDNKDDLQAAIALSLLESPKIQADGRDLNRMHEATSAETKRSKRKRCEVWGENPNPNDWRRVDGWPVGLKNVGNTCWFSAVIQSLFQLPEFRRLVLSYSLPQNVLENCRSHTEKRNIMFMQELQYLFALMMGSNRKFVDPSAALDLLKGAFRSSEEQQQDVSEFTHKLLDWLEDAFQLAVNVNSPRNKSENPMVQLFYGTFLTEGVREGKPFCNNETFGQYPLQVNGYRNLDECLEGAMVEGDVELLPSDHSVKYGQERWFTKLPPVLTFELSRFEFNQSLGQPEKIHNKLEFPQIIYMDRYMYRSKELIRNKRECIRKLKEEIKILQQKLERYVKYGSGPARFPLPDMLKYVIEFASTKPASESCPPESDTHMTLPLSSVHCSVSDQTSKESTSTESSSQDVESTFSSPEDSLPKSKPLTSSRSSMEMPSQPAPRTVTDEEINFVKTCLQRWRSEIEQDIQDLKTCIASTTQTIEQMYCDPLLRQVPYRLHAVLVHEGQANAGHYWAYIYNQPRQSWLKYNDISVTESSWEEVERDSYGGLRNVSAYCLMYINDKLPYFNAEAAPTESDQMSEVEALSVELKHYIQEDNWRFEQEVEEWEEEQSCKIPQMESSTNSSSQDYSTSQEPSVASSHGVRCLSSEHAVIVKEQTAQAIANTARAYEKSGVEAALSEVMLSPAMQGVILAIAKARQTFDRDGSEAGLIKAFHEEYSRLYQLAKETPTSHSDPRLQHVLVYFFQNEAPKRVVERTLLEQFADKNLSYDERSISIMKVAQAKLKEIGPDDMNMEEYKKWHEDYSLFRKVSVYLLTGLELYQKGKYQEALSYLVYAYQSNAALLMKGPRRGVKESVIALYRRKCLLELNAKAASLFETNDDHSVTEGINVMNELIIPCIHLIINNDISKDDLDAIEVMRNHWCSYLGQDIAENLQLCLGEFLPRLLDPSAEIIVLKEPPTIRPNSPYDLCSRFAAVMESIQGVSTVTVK
How it was run: as §1

Measured: log2 ratio of Biotin-Ahx-Ub-VS probe labelling

C[C@H]1CN(C(=O)CCl)CCN1C(=O)c1cnn(C)c1.Cl
inactive: USP19 -0.18 | USP24 -0.132 | USP25 -0.0187 | USP28 -0.325

Reference: the supplement of paper PMC11732987, “Enantioselective OTUD7B fragment discovery through chemoproteomics screening and high-throughput optimisation” (Communications Chemistry, 2025)
